# From PubChem BioAssay
# Calls of active or inactive are those of the source.
# How the values were obtained:
# [1] = binders of probe aFSTL3 on microarray, primary screen, stem cell growth factor project, biochemical, small-molecule microarray, fluorescence 635/667 (AID 1064); details: higher = more signal;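 note: measures binding of the biotinylated anti-FSTL3 antibody to printed compounds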
# [2] = binders from COS7 lysate, DM2A8 probe, primary screen, torsin A project, cell lysate, small-molecule microarray, fluorescence 635/667 (AID 1065); details: higher = more signal, COS7 lysate expressing mutant human TOR1A
# [3] = binders of probe aFGF2 on microarray, primary screen, stem cell growth factor project, biochemical, small-molecule microarray, fluorescence 635/667 (AID 1067); details: higher = more signal;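 note: measures binding of biotinylated aFGF2 protein to printed compounds on slides; z-score merges feature fluorescence and signal-to-noise across triplicate slides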
# [4] = binders of probe aFGF10 on microarray, primary screen, stem cell growth factor project, biochemical, small-molecule microarray, fluorescence 635/667 (AID 1071); details: higher = more signal;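 note: score merges 667 nm spot intensity and signal to noise from triplicate slides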
# [5] = molecular target: Neurogenic locus notch homolog protein 2 (Homo sapiens) (UniProt Q04721); experiment: Notch2 binders on small-molecule microarrays, primary screen, biochemical, small-molecule microarray, 635 nm fluorescence, stem cell growth factors (AID 1073); details: Notch2 binding, higher = more signal
# [6] = molecular target: Pro-neuregulin-1, membrane-bound isoform (Homo sapiens) (UniProt Q02297); experiment: NRG1 binders on small-molecule microarrays, primary screen, psychiatric disease protein project, biochemical, small-molecule microarray, fluorescence 635/667 (AID 1075); details: NRG1 binding, 635 nm fluorescence, higher = more signal;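 note: score combines 667 nm spot fluorescence with signal to noise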
# [7] = system: Neuregulin-1 EGF-like domain; experiment: binders of neuregulin-1 EGF-like domain, primary screen, biochemical, small-molecule microarray, 635 nm fluorescence (AID 1081); details: small-molecule microarray binding, higher = more signal;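 note: binding of the protein to compounds printed on small-molecule microarray slides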
# [8] = FRG1 promoter luciferase signal modulators, primary screen, FRG1 inhibition for FSHD, cell-based, C2C12 myotubes, firefly/Renilla luciferase, luminescence (AID 1084); details: higher = more signal, called active from +8 up or from −8 down
# [9] = binders of probe aFST on microarray, primary screen, stem cell growth factor project, biochemical, small-molecule microarray, fluorescence 635/667 (AID 1086); details: higher = more signal;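 note: score merges 667 nm fluorescence with signal-to-noise of each printed compound spot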
# [10] = binders of probe aHhip on microarray, primary screen, stem cell growth factor project, biochemical, small-molecule microarray, fluorescence 635/667 (AID 1087); details: higher = more signal;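 note: score merges spot fluorescence at 667nm with spot signal to noise ratio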
# [11] = system: PRMT1 (protein arginine N-methyltransferase 1); experiment: PRMT1 binders on small-molecule microarrays, primary screen, biochemical, small-molecule microarray, 635 nm fluorescence (AID 1088); details: small-molecule microarray binding, higher = more signal;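 note: binding of Prmt1 protein to compounds spotted on small-molecule microarray slides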
# [12] = yeast growth modulation, basal conditions, primary screen, YJM789 clinical isolate, OD600, 24 h (AID 1089);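 note: growth of clinical yeast isolate S. cerevisiae YJM 789 seeded 1000 cells per well; test concentration not given here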; details: S. cerevisiae YJM789 growth, higher = more signal, called active from +8 up or from −8 down
# [13] = fission yeast growth modulation, primary screen, strain 972, OD600, 24 h, no modulator (AID 1090);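 note: basal condition with compound alone and no growth modifier present; test concentration not given here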; details: S. pombe 972 growth, higher = more signal, called active from +8 up or from −8 down
# [14] = S. cerevisiae growth modulation with rapamycin, primary screen, strain BY4716, OD600, 96 h (AID 1091); details: higher = more signal, called active from +8 up or from −8 down; note: test concentration not given here
# [15] = molecular target: Torsin-1A-interacting protein 2 (Homo sapiens) (UniProt Q8NFQ8); experiment: LULL1 binders on small-molecule microarray, primary screen, cell lysate, human LULL1 lysate, 635/667 nm fluorescence (AID 1092); details: hLULL1 lysate binding, 635 nm fluorescence, higher = more signal;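 note: probe is lysate of COS7 cells overexpressing human LULL1; score merges per-feature 667 nm fluorescence with signal-to-noise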
# [16] = E. coli growth modulation, two-sided OD650, primary screen, E. coli filamentation project, strain DRC41, 24 h (AID 1093); details: OD650, 24 h, higher = more signal, called active from +8 up or from −8 down;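 note: MC1000 strain lacking acrAB efflux and sulA so SOS filamentation is blocked; test concentration not given here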
# [17] = small-molecule microarray binders of probe aLefty2, primary screen, biochemical, biotinylated probe, 635/667 nm fluorescence (AID 1094); details: higher = more signal;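 note: score merges spot fluorescence near 667 nm with spot signal-to-noise ratio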
# [18] = system: Noggin (protein binding on small-molecule microarray); experiment: Noggin binders on small-molecule microarray, primary screen, biochemical, 635/667 nm fluorescence (AID 1095); details: 635 nm fluorescence, higher = more signal;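 note: score merges 667 nm feature fluorescence with signal to noise over triplicate slides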
# [19] = molecular target: Neurogenic locus notch homolog protein 3 (Homo sapiens) (UniProt Q9UM47); experiment: NOTCH3 binders on small-molecule microarray, primary screen, biochemical, 635/667 nm fluorescence (AID 1096); details: NOTCH3 binding, 635 nm fluorescence, higher = more signal
# [20] = small-molecule microarray binders of probe aEGFR, primary screen, biochemical, biotinylated probe, 635/667 nm fluorescence (AID 1097); details: higher = more signal;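 note: probe is a biotinylated anti-EGFR antibody binding compounds printed on slides; score combines fluorescence near 667 nm and signal to noise of each spot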
# Sequence of Neurogenic locus notch homolog protein 3 (Homo sapiens) (Q9UM47 whole entry, looked up): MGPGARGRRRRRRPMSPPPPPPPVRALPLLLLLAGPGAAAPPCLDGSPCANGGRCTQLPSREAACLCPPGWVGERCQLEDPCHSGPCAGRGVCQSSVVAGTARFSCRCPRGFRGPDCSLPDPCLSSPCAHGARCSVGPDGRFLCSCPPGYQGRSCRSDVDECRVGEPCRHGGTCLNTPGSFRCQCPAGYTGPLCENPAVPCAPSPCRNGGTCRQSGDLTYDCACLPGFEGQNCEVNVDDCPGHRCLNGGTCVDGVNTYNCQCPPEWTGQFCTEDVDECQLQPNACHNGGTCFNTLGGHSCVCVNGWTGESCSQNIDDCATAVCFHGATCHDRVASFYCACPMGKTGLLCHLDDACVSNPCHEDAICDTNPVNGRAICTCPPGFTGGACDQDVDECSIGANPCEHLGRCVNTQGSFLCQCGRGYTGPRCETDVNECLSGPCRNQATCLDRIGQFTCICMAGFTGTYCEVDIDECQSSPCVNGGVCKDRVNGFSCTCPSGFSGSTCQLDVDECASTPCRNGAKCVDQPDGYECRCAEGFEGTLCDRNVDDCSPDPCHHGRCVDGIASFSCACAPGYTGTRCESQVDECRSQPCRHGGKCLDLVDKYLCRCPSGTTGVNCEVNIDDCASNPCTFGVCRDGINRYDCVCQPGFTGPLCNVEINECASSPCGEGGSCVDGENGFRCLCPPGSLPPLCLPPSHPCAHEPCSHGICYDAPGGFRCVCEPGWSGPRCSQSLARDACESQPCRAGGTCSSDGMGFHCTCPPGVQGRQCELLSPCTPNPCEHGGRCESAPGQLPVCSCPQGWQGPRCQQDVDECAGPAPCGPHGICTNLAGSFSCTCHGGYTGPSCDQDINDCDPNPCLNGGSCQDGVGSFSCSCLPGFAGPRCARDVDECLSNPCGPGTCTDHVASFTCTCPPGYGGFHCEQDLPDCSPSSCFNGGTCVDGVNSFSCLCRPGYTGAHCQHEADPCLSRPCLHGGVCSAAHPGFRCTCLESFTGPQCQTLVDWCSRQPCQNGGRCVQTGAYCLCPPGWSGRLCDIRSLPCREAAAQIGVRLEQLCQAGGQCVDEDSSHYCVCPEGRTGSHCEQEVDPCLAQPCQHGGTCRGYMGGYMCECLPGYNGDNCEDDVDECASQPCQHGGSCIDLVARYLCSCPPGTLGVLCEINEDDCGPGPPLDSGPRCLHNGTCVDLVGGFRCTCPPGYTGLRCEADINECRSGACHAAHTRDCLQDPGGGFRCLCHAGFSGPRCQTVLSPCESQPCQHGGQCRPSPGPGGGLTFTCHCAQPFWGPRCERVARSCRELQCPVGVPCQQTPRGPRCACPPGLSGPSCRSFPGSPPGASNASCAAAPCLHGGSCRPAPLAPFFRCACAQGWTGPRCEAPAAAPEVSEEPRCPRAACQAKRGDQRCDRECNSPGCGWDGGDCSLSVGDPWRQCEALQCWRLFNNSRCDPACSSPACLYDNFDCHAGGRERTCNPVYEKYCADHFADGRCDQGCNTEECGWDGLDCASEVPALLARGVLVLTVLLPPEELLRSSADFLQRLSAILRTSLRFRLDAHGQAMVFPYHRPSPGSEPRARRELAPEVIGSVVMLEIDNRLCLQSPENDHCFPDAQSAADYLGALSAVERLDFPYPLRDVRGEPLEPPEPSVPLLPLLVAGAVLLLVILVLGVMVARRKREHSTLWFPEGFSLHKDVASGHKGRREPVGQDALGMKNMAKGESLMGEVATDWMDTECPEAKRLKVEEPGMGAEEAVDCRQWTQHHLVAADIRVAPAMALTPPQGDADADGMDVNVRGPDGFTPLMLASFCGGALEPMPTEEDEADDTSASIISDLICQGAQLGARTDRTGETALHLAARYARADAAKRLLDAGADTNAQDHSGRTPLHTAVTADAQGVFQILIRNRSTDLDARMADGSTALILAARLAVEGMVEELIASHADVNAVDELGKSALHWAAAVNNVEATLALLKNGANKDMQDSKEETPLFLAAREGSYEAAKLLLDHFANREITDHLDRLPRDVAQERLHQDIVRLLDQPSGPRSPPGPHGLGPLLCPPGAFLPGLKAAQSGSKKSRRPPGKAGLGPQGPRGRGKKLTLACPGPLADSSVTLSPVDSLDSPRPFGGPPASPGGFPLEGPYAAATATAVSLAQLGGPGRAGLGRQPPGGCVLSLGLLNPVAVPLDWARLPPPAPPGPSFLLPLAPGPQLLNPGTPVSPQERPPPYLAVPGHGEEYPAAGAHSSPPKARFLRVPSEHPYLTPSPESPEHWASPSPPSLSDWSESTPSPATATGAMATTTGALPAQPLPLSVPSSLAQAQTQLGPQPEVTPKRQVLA
# Sequence of Neurogenic locus notch homolog protein 2 (Homo sapiens) (Q04721 whole entry, looked up, canonical isoform): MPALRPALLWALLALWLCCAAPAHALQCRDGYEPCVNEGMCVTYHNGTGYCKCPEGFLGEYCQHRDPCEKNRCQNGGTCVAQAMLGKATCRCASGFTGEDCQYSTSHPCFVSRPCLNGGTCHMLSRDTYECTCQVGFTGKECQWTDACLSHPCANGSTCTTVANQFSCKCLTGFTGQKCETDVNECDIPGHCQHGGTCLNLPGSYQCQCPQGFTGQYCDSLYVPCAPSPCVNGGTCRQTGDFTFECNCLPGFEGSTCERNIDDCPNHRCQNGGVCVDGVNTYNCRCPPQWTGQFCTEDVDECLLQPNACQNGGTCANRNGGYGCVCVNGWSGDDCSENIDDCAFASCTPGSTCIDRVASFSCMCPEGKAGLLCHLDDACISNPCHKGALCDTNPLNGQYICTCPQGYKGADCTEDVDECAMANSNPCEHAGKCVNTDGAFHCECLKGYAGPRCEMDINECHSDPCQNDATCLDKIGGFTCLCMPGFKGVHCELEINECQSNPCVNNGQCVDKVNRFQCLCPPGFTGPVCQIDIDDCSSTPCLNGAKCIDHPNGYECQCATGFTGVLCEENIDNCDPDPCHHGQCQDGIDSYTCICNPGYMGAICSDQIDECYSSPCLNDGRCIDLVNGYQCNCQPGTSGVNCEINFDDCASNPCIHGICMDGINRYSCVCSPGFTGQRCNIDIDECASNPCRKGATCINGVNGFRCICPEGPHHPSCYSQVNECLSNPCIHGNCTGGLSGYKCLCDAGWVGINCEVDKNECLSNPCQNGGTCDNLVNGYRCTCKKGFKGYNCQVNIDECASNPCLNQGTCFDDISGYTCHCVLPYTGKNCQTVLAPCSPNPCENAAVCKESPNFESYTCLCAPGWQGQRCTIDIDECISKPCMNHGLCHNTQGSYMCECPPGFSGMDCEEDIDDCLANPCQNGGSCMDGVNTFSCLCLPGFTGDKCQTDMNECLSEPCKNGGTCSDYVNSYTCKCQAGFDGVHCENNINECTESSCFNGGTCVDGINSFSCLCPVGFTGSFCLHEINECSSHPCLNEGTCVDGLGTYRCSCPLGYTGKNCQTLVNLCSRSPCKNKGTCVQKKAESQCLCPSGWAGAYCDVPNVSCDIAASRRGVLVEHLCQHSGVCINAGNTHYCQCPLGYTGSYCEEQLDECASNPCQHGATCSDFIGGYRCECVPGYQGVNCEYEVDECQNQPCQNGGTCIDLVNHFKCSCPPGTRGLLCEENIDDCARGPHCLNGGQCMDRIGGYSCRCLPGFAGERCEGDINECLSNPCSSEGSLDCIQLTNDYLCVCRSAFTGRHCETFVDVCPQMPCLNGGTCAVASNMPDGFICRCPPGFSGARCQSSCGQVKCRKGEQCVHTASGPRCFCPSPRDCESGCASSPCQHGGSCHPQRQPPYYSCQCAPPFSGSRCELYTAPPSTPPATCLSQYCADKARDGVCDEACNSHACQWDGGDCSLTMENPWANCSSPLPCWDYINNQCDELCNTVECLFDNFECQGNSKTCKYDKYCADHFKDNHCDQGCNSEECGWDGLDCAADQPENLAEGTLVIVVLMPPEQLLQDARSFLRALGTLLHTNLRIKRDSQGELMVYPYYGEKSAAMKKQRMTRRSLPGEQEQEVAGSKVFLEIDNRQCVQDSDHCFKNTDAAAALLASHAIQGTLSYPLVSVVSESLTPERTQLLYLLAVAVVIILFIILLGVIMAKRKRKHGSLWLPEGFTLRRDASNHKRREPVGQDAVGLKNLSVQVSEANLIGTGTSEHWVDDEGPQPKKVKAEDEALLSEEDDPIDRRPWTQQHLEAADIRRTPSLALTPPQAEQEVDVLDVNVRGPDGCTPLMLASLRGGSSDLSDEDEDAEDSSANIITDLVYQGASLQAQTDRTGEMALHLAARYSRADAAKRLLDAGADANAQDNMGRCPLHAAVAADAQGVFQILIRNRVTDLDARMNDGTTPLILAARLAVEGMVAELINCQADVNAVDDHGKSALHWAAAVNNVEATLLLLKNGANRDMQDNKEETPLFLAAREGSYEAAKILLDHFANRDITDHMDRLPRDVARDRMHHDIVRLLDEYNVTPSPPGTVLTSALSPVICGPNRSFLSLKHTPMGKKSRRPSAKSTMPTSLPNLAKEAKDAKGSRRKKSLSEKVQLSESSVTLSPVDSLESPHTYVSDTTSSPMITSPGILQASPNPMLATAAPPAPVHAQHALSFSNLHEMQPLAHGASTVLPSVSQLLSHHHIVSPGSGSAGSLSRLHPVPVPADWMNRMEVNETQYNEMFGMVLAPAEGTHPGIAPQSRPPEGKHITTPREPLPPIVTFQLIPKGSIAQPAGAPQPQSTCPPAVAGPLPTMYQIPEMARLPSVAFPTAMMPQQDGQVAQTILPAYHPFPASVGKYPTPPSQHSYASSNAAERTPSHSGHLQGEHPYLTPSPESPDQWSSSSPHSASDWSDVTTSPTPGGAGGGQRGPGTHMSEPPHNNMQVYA
SMILES,composite z-score [1],composite z-score [2],composite z-score [3],composite z-score [4],composite z-score [5],composite z-score [6],composite z-score [7],z-score [8],composite z-score [9],composite z-score [10],composite z-score [11],z-score [12],z-score [13],z-score [14],composite z-score [15],z-score [16],composite z-score [17],composite z-score [18],composite z-score [19],composite z-score [20]
CCCC=C(CCC)[C@@H](NP(=O)(c1ccccc1)c1ccccc1)c1ccc(C(F)(F)F)cc1,-0.176,0.158,-0.0975,0.0842,0.131,1.74,0.557,1.96 (inactive),0.237,0.0216,0.804,-0.276 (inactive),0.423 (inactive),0.0291 (inactive),1.01,-0.159 (inactive),0.0593,-0.13,0.11,0.58
NC(=O)N1C(=O)C2C(C1=O)C1C=C(c3ccc(CO)cc3)C2C(C2CC2)N1Cc1sc2ccccc2c1Cl (stereo not given),-0.418,2.2,0.0433,1.17,1.19,1.6,1.28,-1.27 (inactive),0.32,0.0623,1.54,2.22 (inactive),-2.31 (inactive),0.266 (inactive),2.68,1.34 (inactive),0.0139,0.695,1.06,-0.0271
COc1ccc(C(O)C2C=CC3C(=O)N(C)C(=O)C3N2N2CCCCC2)cc1 (stereo not given),-0.162,1.42,0.213,1,1.65,1.61,1.38,1.51 (inactive),0.201,-0.283,0.973,-0.186 (inactive),-0.275 (inactive),-0.0667 (inactive),2.83,-0.454 (inactive),0.311,0.158,0.871,0.0961
CN(C)CCCCNC(=O)[C@H]1C[C@H]2C(=O)N3CCC[C@H]3C(=O)N2[C@H]1c1ccc(O)cc1,-1.12,-1.77,-0.284,-1.1,-1.3,-1.06,-0.239,4.64 (inactive),0.0253,-0.389,0.765,-0.859 (inactive),1.1 (inactive),-0.384 (inactive),0.391,1.27 (inactive),-0.234,-0.439,0.229,-0.45
CC(C)N1CC=CC23O[C@@H]4C=CCCOC(=O)C4[C@H]2C(=O)N(CCO)[C@@H]3C1=O (stereo not given in full),0.108,2.11,-0.177,-0.351,-0.537,-0.637,0.606,-0.286 (inactive),-0.398,-0.0939,0.291,-0.631 (inactive),-0.349 (inactive),-1.2 (inactive),-0.805,2.99 (inactive),-0.145,-0.736,-0.362,-0.203
C[C@]1(C(=O)NCCN2CCOCC2)c2ccccc2C(=O)N(Cc2ccc(OC(F)(F)F)cc2)[C@H]1c1ccc(CO)cc1,0.0198,0.317,-0.146,-0.735,-0.375,2.05,1.02,-2.39 (inactive),0.045,-0.236,0.562,-0.15 (inactive),-0.859 (inactive),-0.854 (inactive),1.82,0.365 (inactive),-0.0823,0.557,0.164,-0.213
CCOC(=O)C[C@H]1[C@H](OC(=O)c2ccc(-c3ccccc3)cc2)[C@@H](NC(=O)c2ccc3ccccc3c2)c2cc(OCCCO)ccc2N1C(=O)c1ccc2ccccc2n1,-0.0093,0.0135,-0.06,0.398,0.676,0.706,0.15,0.247 (inactive),0.426,0.154,1.15,-0.72 (inactive),-0.918 (inactive),0.592 (inactive),1.47,-0.56 (inactive),-0.0358,0.372,0.895,0.0167
Cc1ccc(S[C@]2(C(=O)NCc3ccccc3)CC(=O)N(C(C)C)[C@@H]2c2ccc(CO)cc2I)cc1,2,-0.464,-0.177,-0.392,-1.09,1.05,0.399,-1.16 (inactive),0.03,0.0623,0.448,-2.82 (inactive),-1.38 (inactive),0.317 (inactive),1.73,0.349 (inactive),0.299,-0.466,-0.44,-0.229
COCCCNC(=O)[C@@]1(Sc2ccc(C)cc2)CC(=O)N(Cc2cc(C(F)(F)F)cc(C(F)(F)F)c2)[C@@H]1c1ccc(CO)cc1,0.0028,0.525,-0.144,-0.29,0.0762,1.22,0.875,-0.42 (inactive),-0.168,0.213,1.54,-0.157 (inactive),-1.51 (inactive),-1.11 (inactive),1.46,-0.296 (inactive),-0.0927,1.6,0.715,-0.0531
C=CCN1C(=O)[C@@]2(O[C@@H](CCO)[C@H]([Si](C)(C)c3ccc(OC)cc3)[C@H]2C)c2cc(N3C(=O)c4ccccc4Oc4ccccc43)ccc21,-0.033,0.0892,-0.0491,0.907,0.166,0.402,0.882,-1.94 (inactive),-0.204,-0.261,0.0455,1.34 (inactive),0.237 (inactive),9.42 (active),1.65,2.15 (inactive),-0.0665,0.514,0.612,-0.135
